HEK293 tox = cytotoxic compounds in HEK 293 cells; Potency, µM (top dose mostly 115 µM), usual class: inhibitors; HEK 293 viability, ATP luminescence (CellTiter-Glo), 48-72 h; 94,000 tested, 6.6% active; note: nearly all actives have a fitted effect of over 60% in size
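Cytotoxicity was scored by loss of ATP-coupled luminescence (CellTiter-Glo) in HEK 293 cells. Compound treatment ran 48 or 72 hr at 37 degree Celsius, 5% CO2, 95% humidity.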
Luciferase inh = inhibitors of firefly (Photinus pyralis) luciferase; 76,000 tested, 2.5% active; Potency, µM (titrated, usually from 115 µM), hits mostly inhibitors; purified P. pyralis luciferase, luminescence, biochemical; note: nearly all actives have a fitted effect of over 65% in size
Target sequence (P08659 whole entry, looked up): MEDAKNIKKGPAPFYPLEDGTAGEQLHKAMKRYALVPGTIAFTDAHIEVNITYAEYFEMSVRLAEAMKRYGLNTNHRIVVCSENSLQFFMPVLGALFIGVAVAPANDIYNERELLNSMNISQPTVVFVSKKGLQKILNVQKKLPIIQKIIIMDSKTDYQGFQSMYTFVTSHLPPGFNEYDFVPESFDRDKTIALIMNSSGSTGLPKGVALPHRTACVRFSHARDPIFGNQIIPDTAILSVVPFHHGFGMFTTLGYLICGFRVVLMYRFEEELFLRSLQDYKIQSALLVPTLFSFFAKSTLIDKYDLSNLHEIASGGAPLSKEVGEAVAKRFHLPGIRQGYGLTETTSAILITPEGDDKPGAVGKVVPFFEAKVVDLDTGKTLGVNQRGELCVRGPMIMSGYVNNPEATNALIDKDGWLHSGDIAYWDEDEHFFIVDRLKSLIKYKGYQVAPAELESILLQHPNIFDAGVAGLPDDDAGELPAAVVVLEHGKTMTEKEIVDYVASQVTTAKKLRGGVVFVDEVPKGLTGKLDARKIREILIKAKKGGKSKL
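Purified 10nM P. pyralis luciferase with 10uM D-luciferin and 10uM ATP in 50mM Tris acetate pH 7.5, 10mM Mg acetate, 0.01% Tween-20, 0.05% BSA. qHTS titration; luminescence read by CCD imager.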
NPR1 antag = antagonists of human natriuretic peptide receptor Npr1; P16066; HEK293 hNpr1 GloSensor cGMP, ANP-stimulated luminescence; Potency, µM (titrated, usually from 46.3 µM), hits mostly inhibitors; 76,000 tested, 1.6% active; calls by dose curve; note: nearly all actives have a fitted effect of over 60% in size
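HEK293 cells stably expressing human Npr1 and cGMP GloSensor pGS-40F, loaded 2 h with 2% GloSensor reagent, given compound 30 min at room temperature. Luminescence read before and 20 min after 0.1 nM hNppA.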
3T3 cytotox = NIH 3T3 cell cytotoxicity. NIH 3T3 viability, CellTiter-Glo ATP luminescence, 48-72 h. Potency, µM (top dose mostly 96.7 µM), hits mostly inhibitors. 94,000 tested, 4.3% active; note: nearly all actives have a fitted effect of over 55% in size
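First NIH 3T3 cells are plated at 400 cells/well; next compound is pinned in; then plates incubate 48 or 72 hr at 37 °C; finally CellTiter-Glo is added and luminescence read after 10 min.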
Numbers stand for hits; . = inactive; ? = inconclusive; / = no result given. The list is not random: actives were taken first. Their share in the collection is about 11%. Unless noted, calls come from the whole dose curve; as a rule, active = well fitted curve in the direction sought with a large enough effect; inconclusive = small, poorly fitted or top-dose-only effect, or another doubt; inactive = no such curve, though single readings can be large; an effect the other way counts as inactive or inconclusive.

SMILES	HEK293 tox	Luciferase inh	NPR1 antag	3T3 cytotox
CCC(=O)NCc1cccnc1Oc1ccccc1OC	.	.	.	.
CNc1nccc(N2CCC(CC(=O)NCc3ccccn3)CC2)n1	?	.	.	.
COc1ccc(-n2c(=O)c3c(n2Cc2ccccc2)CN(C(=O)c2ccnn2C)CC3)cc1	.	.	.	35µM
O=C(C1CCCC1)N1CC2(CCN(Cc3ccc(Cl)cc3)C2)Cc2ccccc21 (stereo not drawn)	?	/	/	40µM
CN1CCCC2(C1)CN(C)c1ccc(C(=O)Nc3ccccc3)cc12 (stereo not drawn)	?	.	.	?
COc1ccc(C(=O)N2CC(C(=O)NCCc3ccncc3)C3(CCOCC3)C2)cc1 (stereo not drawn)	.	.	.	.
O=C(N[C@H]1CCN2C(=O)c3cc(-c4ccc(F)cc4F)ccc3NC(=O)[C@@H]2C1)c1cccs1	?	.	.	?
COc1ccccc1-c1cc(Nc2ccc(N3CCOCC3)cc2)c2onc(C)c2n1	63.1µM	.	.	?
Cc1cc(Cl)ccc1S(=O)(=O)N1CC(c2nc(-c3ccncc3)no2)C1	?	.	12.6µM	?
COc1cccc(Nc2ncc3c(n2)C(C)(C(=O)Nc2ccc(OC)nc2)CC3)c1 (stereo not drawn)	89.1µM	.	.	?
CNC(=O)NCC(=O)N1CCCCCNC(=O)CC1c1ccccc1 (stereo not drawn)	.	.	.	.
COc1ccc(-c2ccccc2NC(=O)C2CCCN2C(=O)c2cccnc2)cc1 (stereo not drawn)	.	.	.	.
COc1cccc(-c2ccc(C(=O)N3CCC(N[S+](C)(=O)[O-])CC3)cc2)c1	?	/	/	.
Cc1ccc(-c2cccc(CN)c2)c(C)c1	44.7µM	/	/	28.2µM
O=C(C1CC=CC1)N1CCC(c2nc(CCOCC3CC3)no2)C1 (stereo not drawn)	?	.	.	?
Cn1ccnc1-c1ccc(N2CCC(CO)(CCOc3ccccc3)CC2)nn1	?	40µM	.	?
Cc1cc(N2CCC3(CCCN(CC4CCC4)C3=O)C2)nc2ccccc12 (stereo not drawn)	32µM	.	.	?
CN(C)c1cccc(C(=O)N2CCC(c3n[nH]c(=O)n3-c3ccccc3)CC2)c1	.	32µM	.	.
CN1C[C@@H](NC(=O)CCC(=O)O)C[C@H]1c1nc(-c2ccc3ccccc3c2)no1	.	31.6µM	.	.
O=C(NCc1ccc(F)cc1)c1ccnc(-c2nnc3ccc(Nc4ccccc4)nn23)c1	?	.	.	25µM
Cc1cc(Cl)ccc1-c1ccccc1C=O	?	/	/	112µM
COCC1(O)CCOC2(CCN(S(=O)(=O)c3ccc(OC)cc3)CC2)C1 (stereo not drawn)	.	/	/	.
NCc1cccc(-c2cccc(O)c2)c1	.	/	/	.
CCNc1nccc(N2CCC(CC(=O)N3CCN(c4ccccc4F)CC3)CC2)n1	?	.	.	18µM
Cc1cccc(CNC(=O)CC2CCOCC2)c1	.	.	.	.
SMILES	HEK293 tox	Luciferase inh	NPR1 antag	3T3 cytotox
CCOCCCNC(=O)C1(CCO)CC12CCOCC2 (stereo not drawn)	.	.	.	.
CNC(=O)CCn1ncc2cc(OC3CCc4cccc(-c5ccncc5)c43)ccc21 (stereo not drawn)	100µM	.	.	?
CCS(=O)(=O)N1CCCCC(NC(=O)c2scc3c2OCCO3)C1 (stereo not drawn)	?	.	.	?
CCCCSc1ncc(CN2CCCC2c2ccc(C(N)=O)s2)cn1 (stereo not drawn)	?	.	.	.
COCCN[C@@H]1C[C@@H]2c3[nH]c4ccccc4c3C[C@@H](C(=O)OC)N2[C@H](c2ccc(C(C)C)cc2)C1	?	.	?	28µM
O=C1CC(c2ccccc2)N(Cc2ccncc2)CCCN(S(=O)(=O)c2cccnc2)CCN1 (stereo not drawn)	.	.	.	.
CC(=O)Nc1cccc(-c2ccc3c(n2)CN(Cc2ccccc2)C(=O)CO3)c1	?	.	.	?
Cc1noc2c(NCc3ccccc3)cc(-c3ccccc3)nc12	?	.	.	?
CCOc1ccc(CC(=O)N2CCC3(CC2)N=C(c2ccc(Cl)cc2)NO3)cc1	?	.	?	?
Cn1c(=O)c2ccnn2c2ccc(C(=O)NCC3CCN(Cc4cccc(F)c4)CC3)cc21	79µM	.	.	?
